# Assay results as given in PubChem BioAssay (NCI).
# This is part of a sample that, as a whole, favours compounds with a hit. Of some 79,000 tested, about 15% had one in any assay. A number with no mark means an inactive call. The source made the active and inactive calls. No stated cut-off is given here; in the data, active means growth inhibition above about 70%; inactive means the rest.
# Legend:
# [1] = NCI Yeast Anticancer Drug Screen. Data for the rad50 strain (AID 155);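 further: 0% = growth of vehicle-only cultures of the same strain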; details: S. cerevisiae rad50 strain growth inhibition, hits give high values
# Summary of the method: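 Growth of the mutant yeast was measured after compound exposure and referenced to vehicle-treated cultures.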
# [2] = NCI Yeast Anticancer Drug Screen. Data for the mec2-1 strain (AID 157); details: S. cerevisiae mec2-1 strain, hits give high values
# Summary of the method: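 Growth inhibition is read against vehicle-treated controls after compound exposure of the mec2-1 yeast strain, which is defective in DNA damage repair or cell cycle control.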
# [3] = NCI Yeast Anticancer Drug Screen. Data for the sgs1 mgt1 strain (AID 161);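 further: 0% = growth of cultures given vehicle only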; details: S. cerevisiae sgs1 mgt1 strain, hits give high values
# Summary of the method: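 Compounds are added to genetically altered yeast, and growth is compared with cultures given vehicle alone to give percent inhibition.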
# [4] = NCI Yeast Anticancer Drug Screen. Data for the cln2 rad14 strain (AID 165);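 further: 0% = growth equal to vehicle treated cultures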; details: S. cerevisiae cln2 rad14 strain, hits give high values
# Summary of the method: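 Growth inhibition, relative to vehicle-treated controls, is the read-out. The test organism is a yeast strain with defined genetic alterations, cln2 rad14.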
# [5] = NCI Yeast Anticancer Drug Screen. Data for the bub3 strain (AID 167); details: S. cerevisiae bub3 mutant strain, hits give high values
# Summary of the method: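 Whole-cell yeast assay. The mutant strain was incubated with compounds, and growth inhibition was determined by comparison with vehicle-treated cells.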
# [6] = NCI Yeast Anticancer Drug Screen. Data for the mlh1 rad18 strain (AID 175); details: S. cerevisiae mlh1 rad18 strain growth inhibition, hits give high values
# Summary of the method: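 Cells of a genetically altered yeast strain, deficient in DNA damage repair, were treated with compound. Their growth was then compared with that of vehicle-treated cultures to give inhibition.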
# [7] = at 5.0 µM (retest, dose inferred, filed as 0.5)
# [8] = at 50.0 µM (retest, dose inferred, filed as 5.0)
SMILES,"growth inhibition [1, 7]","growth inhibition [1, 8]",growth inhibition ([1]; at 50.0 µM),"growth inhibition [2, 7]","growth inhibition [2, 8]",growth inhibition ([2]; at 50.0 µM),"growth inhibition [3, 7]","growth inhibition [3, 8]",growth inhibition ([3]; at 50.0 µM),"growth inhibition [4, 7]","growth inhibition [4, 8]",growth inhibition ([4]; at 50.0 µM),"growth inhibition [5, 7]","growth inhibition [5, 8]",growth inhibition ([5]; at 50.0 µM),"growth inhibition [6, 7]","growth inhibition [6, 8]",growth inhibition ([6]; at 50.0 µM)
c1ccc2c(c1)Nc1ccc3ccccc3c1S2,3%,-1%,47.8%,-50%,3%,15.2%,-1%,13%,41.5%,4%,-12%,-39.9%,30%,3%,48.6%,3%,13%,66.5%
CC(=O)OC/C=C/CCCOC(C)=O,-15%,4%,77.8% (active),-12%,-17%,64.3%,-7%,5%,84% (active),38%,31%,77.9% (active),17%,19%,80.3% (active),5%,-5%,62.6%
C=C(CN(C)C)C(=O)c1ccccc1[N+](=O)[O-],1%,92% (active),8.5%,10%,96% (active),51.4%,6%,91% (active),74.2% (active),99% (active),91% (active),-25.4%,1%,92% (active),71.7% (active),8%,92% (active),66.8%
NC(=S)N/N=C1\CCCCc2ccccc21,5%,85% (active),85.7% (active),-19%,83% (active),89.5% (active),4%,87% (active),83.8% (active),13%,80% (active),83.8% (active),17%,88% (active),79.1% (active),5%,91% (active),84.2% (active)
